# Shn3 inh set2: inhibitors of Schnurri-3 3'UTR reporter in osteoblasts. Clone20 osteoblast Shn3 3'UTR firefly luciferase, 24 h. inhibition, % at 12.5 µM. 0.52% of 360,000 active. AID 588674;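 active means mean inhibition of at least 75% with every replicate also reaching 75%; inconclusive means mean inhibition at least 75% but some replicate below; inactive means mean inhibition below 75%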;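 further: 0% = median of neutral control wells and 100% = pilot-screen positive control compound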
# MITF TRPM1 inh: MITF TRPM1 promoter inhibition in SK-MEL-5 cells. SK-MEL-5 TRPM1 promoter luciferase, 24 h. inhibition, % at 12.5 µM. 0.83% of 330,000 active. AID 488899;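 active means mean inhibition across replicates of 60% or more, whatever share of single replicates reaches that level; inconclusive means some that reach 60%, reason not given; inactive means mean inhibition across replicates below 60%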
# HIF-2a inh: HIF-2a inhibition; AID 624352; 0.72% of 360,000 active; inhibition, % at 18.8 µM; 786-0 RCC cells HIF-2a reporter, luciferase luminescence, overnight;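 active means inhibition of the luminescence signal of 40% or more relative to plate controls, in a single-dose primary screen at 18.75 µM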
# TWEAK Fn14 block: TWEAK-Fn14 signaling inhibition; TWEAK-stimulated Fn14 reporter cells, luciferase luminescence, 8 h; inhibition, % at 10 µM; 2% of 360,000 active; AID 1159606; in the data active means inhibition above about 50%
# TROY NFkB inh: blocks TROY-dependent signaling in reporter cells | Q293 LMP1-TROYcd NF-kB luciferase reporter, 4 h | inhibition, % at 10 µM | 0.98% of 360,000 active;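 active means compounds whose plate-normalised and pattern-corrected inhibition of the luciferase reporter signal at the single screening dose is 50% or more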
# EBV LMP1 NFkB: inhibitors of Epstein-Barr LMP1-induced NF-kappaB reporter; LMP1-induced NF-kappaB luciferase reporter cells, luminescence; inhibition, % at 12.5 µM; 0.69% of 350,000 active; in the data active means inhibition above about 41%; inconclusive means no clear call, values can overlap the other calls;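 further: 0% = neutral control wells and 100% = reference inhibitor control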
# An asterisk follows results filed as active; ? = inconclusive; . = no result given. Shown are actives, neighbours in structure and some others; about 3.4% of the full set was active somewhere.
SMILES,Shn3 inh set2,MITF TRPM1 inh,HIF-2a inh,TWEAK Fn14 block,TROY NFkB inh,EBV LMP1 NFkB
O=C(c1ccc2c(c1)OCO2)N1CCN(S(=O)(=O)c2ccc(Br)cc2Cl)CC1,5,2,14,-12,-16,2
CN(CCc1ccccn1)C(=O)CC1C(=O)NCCN1Cc1cccc(F)c1 (centres undefined),-104,-1,2,-15,-7,0
O=C(NC1CCCC1)c1ccc(Cl)s1,-4,-7,-31,0,-23,-9
COC(=O)c1c(NC(=O)C2COc3ccccc3O2)sc2c1CCN(C(C)=O)C2 (centres undefined),-5,-1,-12,55*,30,14
Cc1ccnc(NC(=O)CN2C(=O)NC(C)(c3ccc4ccccc4c3)C2=O)c1 (centres undefined),-11,-18,-112,-3,8,-13
COc1ccc(-c2cc(NC(C)=O)c3ncc(-c4ccc(F)cc4)n3c2)cc1OC,16,.,-26,15,-30,.
CCOc1ccc(-c2[nH]ncc2-c2ccc(Cl)cc2)c(O)c1,-32,5,5,-1,-4,3
CCOc1ccc(-n2c(-c3ccc(OC)cc3)c[n+]3c2CCCCC3)cc1,85*,77*,17,35,41,22
COc1cccc(/C=N/Nc2cc(Cl)nc(C)n2)c1O,-33,-48,-149,34,7,-2
CC(C)C(=O)N1CCN(c2ccc(NC(=O)COc3ccccc3[N+](=O)[O-])cc2)CC1,36,39,-6,75*,49,12
CC(C)(C)Cc1c(-c2ccc(F)cc2)nc2ccc(Cl)cn12,15,.,-23,10,-37,-6
CCN(CC)S(=O)(=O)c1cccc(-c2nnc(SCc3nc4ccccc4s3)o2)c1,-8,-17,-197,49,57*,-20
c1ccc2[nH]c(-c3cscn3)nc2c1,-65,-60,-213,-8,-27,-8
COc1ccc(F)cc1-c1cc(C(=O)Nc2ccc(C)c(NS(C)(=O)=O)c2)[nH]n1,-17,.,-38,26,21,.
COc1ccc(C[C@H]2CN3C(=NC[C@@H]3Cc3ccccc3)N2CCNC(=O)CCC2CCCCC2)cc1,84,98*,5,-19,-8,0
Cc1ccc(NC(=O)Cn2c(O)c(N=NC(N)=S)c3ccccc32)cc1,64,43,47*,-17,10,30
O=[N+]([O-])c1ccc(Sc2cccc[n+]2[O-])c2nonc12,98*,100*,91*,94*,86*,4
CCc1cc(-c2[nH]ncc2-c2ccc(OC)cc2)c(O)cc1O,1,-1,31,64*,49,10
COc1ccc(-c2c[n+]3c(n2-c2ccccc2)CCCCC3)cc1,80,26,12,18,21,4
Cc1occc1C(=O)N(C)Cc1nc(-c2ccccc2)no1,-12,-7,-37,17,-7,-8
c1ccc(-c2csc(Nc3ccccn3)n2)cc1,-37,-16,-195,53*,-13,-45
COC(=O)c1ccccc1NC(=O)CC(=O)Nc1ccccc1C(=O)OC,0,-15,-36,3,-3,50*
CCOC(=O)N1CCN(C(=O)c2ccc3oc(CCc4ccccc4)nc3c2)CC1,-17,.,-46,-29,3,-2
CCOc1ccc(C(CC(=O)O)NC(=O)c2sc3ccccc3c2Cl)cc1 (centres undefined),6,-28,20,-23,0,51*
COCCCn1c2nc3ccccc3nc2c2c(=O)n(Cc3ccc(Cl)cc3)cnc21,53,13,5,16,-2,-1
SMILES,Shn3 inh set2,MITF TRPM1 inh,HIF-2a inh,TWEAK Fn14 block,TROY NFkB inh,EBV LMP1 NFkB
CN1C/C(=C/c2ccccc2[N+](=O)[O-])C(=O)/C(=C\c2ccccc2[N+](=O)[O-])C1,-7,62*,2,22,9,-50
Cc1ccc(C2=NN(C(=O)CCC(=O)O)C(c3cccs3)C2)cc1 (centres undefined),-3,-6,0,6,-2,-6
CC(=O)c1cccc(NC(=O)N2CCCC2C(=O)Nc2cccc(C)c2)c1 (centres undefined),-10,6,18,66*,12,-3
O=C(NC1CC1)c1ccc(-c2nc3ccccc3s2)s1,76,56,47*,97*,71*,42*
COc1ccc(C(=O)NC(=S)NNC(=O)c2ccc3ccccc3n2)cc1,90*,10,8,-15,-31,49*
FC(F)(F)c1ccccc1Cc1c(-c2cccc(Br)c2)nc2c3ccccc3ccn12,-11,.,-164,-32,-41,.
Cc1cccc(/C=N/NC(=O)c2ccc3c(c2)OCCO3)c1O,80,39,-38,74*,29,17
Cc1cc(NC(=O)CSc2nc3c(C)cccc3cc2C)no1,-6,-3,10,18,-2,-4
COc1ccc(C/C(C)=N/NC(=S)Nc2ccccc2F)cc1,-74,-45,-154,71*,79*,-8
CCOc1ccc(-n2c(-c3ccc(Br)cc3)c[n+]3c2CCCCC3)cc1,73,63*,2,33,15,22
COc1ccc(CNC(=O)c2cc3c(C)nc4ccccc4c3o2)c(OC)c1,90*,.,-2,38,48,.
CC(=O)N1CCc2c(sc(NC(=O)C3COc4ccccc4O3)c2C(N)=O)C1 (centres undefined),5,-35,-66,-15,-14,-2
Cc1ccc(C(=O)N2N=C(c3ccc(NS(C)(=O)=O)cc3)CC2c2cccs2)cc1 (centres undefined),0,8,9,1,3,7
O=C(Cc1ccc2c(c1)OCO2)NN=Cc1ccc([N+](=O)[O-])o1,-28,73*,-26,23,-17,-8
Nc1c(C(=O)NCc2ccco2)c2nc3ccccc3nc2n1CCc1ccccc1F,2,2,-48,44,54*,-4
Cc1c(OC(C)C(=O)O)ccc2c3c(c(=O)oc12)CCCC3 (centres undefined),-23,9,16,56*,-6,-4
O=C(c1ccc2oc(CCc3ccccc3)nc2c1)N1CCC(O)CC1,-54,-90,-142,49,58*,-9
Cc1cc(C)c(NC(=O)COC(=O)c2nc3nccc(C)n3n2)c(Cl)c1,-9,1,1,-1,-17,-1
COC(=O)c1ccc2c(=O)n(CCCCCC(=O)O)c(=S)[nH]c2c1,26,11,37,54*,19,9
CN(CC(=O)Nc1ccc(F)cc1)C(=O)c1ccccc1Sc1ccccc1C#N,4,8,21,-10,-18,-3
CNC(=S)Nc1ccc2nc(C)c(C)nc2c1,-10,-8,-22,30,10,50*
Cc1ccc(C)c(N2CCN(C(=O)Nc3ccc4c(c3)N(C)C(=O)CS4)CC2)c1,69,24,6,52*,40,13
